Assay results published in the supplement of paper PMC6555819.

Tests used:
Experiment in all cases: PBM binding z-score (relative to random genomic background probes); higher = stronger binding; sequences stand for … in GC…GCGATTGACAGCGTAGAATGAAGG
[1] = system: FXR:RXRa (NR concentration 270 nM, RXRa partner concentration 90 nM)
How it was run: (§1)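 Regression normalization was applied to scanned fluorescence from custom Agilent 4×180K protein-binding microarrays. Before scanning, arrays were incubated 1 h with ligand-free nuclear receptor dimers, and binding was detected with antibodies against each partner (one per run). Binding z-scores use the random background probes as reference.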

[2] = system: LXRa:RXRa (NR concentration 270 nM, RXRa partner concentration 90 nM)
How it was run: as §1

[3] = system: LXRa homodimer (NR concentration 270 nM)
How it was run: as §1

[4] = system: LXRb:RXRa (NR concentration 270 nM, RXRa partner concentration 90 nM)
How it was run: as §1

[5] = system: LXRb homodimer (NR concentration 270 nM)
How it was run: as §1

[6] = system: PPARa:RXRa (NR concentration 270 nM, RXRa partner concentration 90 nM)
How it was run: as §1

[7] = system: PPARg:RXRa (NR concentration 180 nM, RXRa partner concentration 90 nM)
How it was run: as §1

[8] = system: PPARg:RXRa 270nM:90nM, anti-RXR (NR concentration 270 nM, RXRa partner concentration 90 nM)
How it was run: as §1

[9] = system: PPARg:RXRa 30nM:10nM, anti-RXR (NR concentration 30 nM, RXRa partner concentration 10 nM)
How it was run: as §1

[10] = system: PPARg:RXRa 90nM:30nM, anti-RXR (NR concentration 90 nM, RXRa partner concentration 30 nM)
How it was run: as §1

[11] = system: PPARg:RXRa DBDmut IVT, anti-RXR (DBD mutation: RXRa K156A/R161A, NR concentration 270 nM, RXRa partner concentration 90 nM)
How it was run: as §1

[12] = system: PPARg:RXRa IVT, anti-PPARg (NR concentration 270 nM, RXRa partner concentration 90 nM)
How it was run: as §1

[13] = system: PPARg DBDmut IVT, anti-PPARg (DBD mutation: PPARg1 K132A/R137A, NR concentration 270 nM)
How it was run: as §1

[14] = system: PPARg homodimer (NR concentration 180 nM)
How it was run: as §1

[15] = system: PXR:RXRa (NR concentration 270 nM, RXRa partner concentration 90 nM)
How it was run: as §1

[16] = system: PXR homodimer (NR concentration 270 nM)
How it was run: as §1

[17] = system: RARa:RXR (NR concentration 270 nM, RXRa partner concentration 90 nM)
How it was run: as §1

[18] = system: RARa homodimer (NR concentration 270 nM)
How it was run: as §1

[19] = system: RARb:RXRa (NR concentration 270 nM, RXRa partner concentration 90 nM)
How it was run: as §1

Sequence | PBM binding z-score [1] | PBM binding z-score [2] | PBM binding z-score [3] | PBM binding z-score [4] | PBM binding z-score [5] | PBM binding z-score [6] | PBM binding z-score [7] | PBM binding z-score [8] | PBM binding z-score [9] | PBM binding z-score [10] | PBM binding z-score [11] | PBM binding z-score [12] | PBM binding z-score [13] | PBM binding z-score [14] | PBM binding z-score [15] | PBM binding z-score [16] | PBM binding z-score [17] | PBM binding z-score [18] | PBM binding z-score [19]
ATATGTAGGTTAGGGTAATTCAGAAAGTAGGGAA | 1.61 | 1.22 | 0.994 | 1.87 | 1.03 | 3.31 | 4.75 | 3.91 | 2.13 | 3.13 | 6.57 | 6.48 | 2.48 | 2.03 | 0.958 | 1.34 | 1.34 | 1.87 | 1.33
CGAACTAGGTCAAAGGATAGTGAAAGGCGACGTA | 3.37 | 2.22 | -0.4 | 1.58 | -0.272 | 4.93 | 8.97 | 7.71 | 6.95 | 8.35 | 8.11 | 8.26 | 0.867 | 1.36 | 1 | -0.152 | 1.9 | 0.167 | 3.62
CGAACTAGGTCAAAGGAGAGTGAAAGGCGACGTA | 3.72 | 2.61 | -0.0759 | 1.64 | -0.486 | 5.05 | 8.9 | 7.8 | 7.23 | 8.14 | 8.02 | 7.99 | 0.59 | 0.681 | 1.1 | -0.124 | 1.85 | -0.114 | 3.65
ATATGTAGGCTAGGGTCATTCAGAAAGTAGGGAA | 3.72 | 3.09 | 0.43 | 3.94 | 0.611 | 5.08 | 5.38 | 4.76 | 3.09 | 4.24 | 4.03 | 4.85 | 0.962 | 1.74 | 3.55 | 1.05 | 4.04 | 1.2 | 3
